Assay [1] has as its target Estrogen receptor (Homo sapiens) (UniProt P03372). Briefly: CCTE_Deisenroth_AIME_384WELL_LUC_Shift: CCTE's 384-well Estrogen Receptor Transactivation Assay with AIME metabolic competence data shift (ERTA luciferase; difference in metabolism positive and negative), Deisenroth Lab (AID 2284041).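 Further: shift is response with S9 minus without S9 so positive means metabolism raised ER signal.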 The procedure, abridged:
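Chemicals (0.002–200 uM, 10 points) pre-incubated 2 h with alginate-encapsulated induced male Sprague Dawley rat liver S9 or S9-free, then medium applied 24 h to VM7Luc4E2 cells; luciferase. Endpoint is per-concentration difference, S9-positive minus negative.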

The subject of a further assay is DIO2 (gene 1734). Briefly: CCTE_GLTED_hDIO2: CCTE's human Deiodinase 2 (DIO2) Inhibition Assay, Great Lakes Toxicology and Ecology Division (GLTED) Lab (AID 2284050; active means hit-call score of the fitted dose curve at least 0.9, where 1 is the maximum). The procedure, abridged: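 hDIO2 enzyme + test chem, 3 h → free iodide from substrate; step 2: Sandell-Kolthoff (Ce IV reduction by As, iodide-catalysed), spectrophotometric read. Triplicate plates; DMSO = baseline.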

A short description of assay [2]: CCTE_Shafer_MEA_dev_burst_rate: CCTE's Neural Network Formation Assay for Burst Rate, Shafer Lab (AID 2284042).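 Further: potency for loss of burst rate below DMSO control.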 The procedure, abridged:
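Cells plated, treated day 0; recorded DIV 5, 7, 9, 12; fed and re-treated DIV 5, 9. Endpoint: bursts per recording time, active-electrode well mean, trapezoidal AUC, fitted in decreasing direction against DMSO baseline.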

Assay [3] is described as follows: CCTE_Shafer_MEA_dev_bursting_electrodes_number: CCTE's Neural Network Formation Assay for Number of Bursting Electrodes, Shafer Lab (AID 2284043; active means hit-call score of the fitted dose curve at least 0.9, where 1 is the maximum;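 further: potency is for loss of bursting electrodes relative to DMSO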). The procedure, abridged: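 Primary rat cortical neurons plated on 16-electrode MEA wells, exposed from day 0 with compound renewed at DIV 5 and 9. Electrodes bursting ≥1 burst per 2 min counted on days 5, 7, 9 and 12; trapezoidal AUC across days, fitted for loss versus DMSO.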

A short description of assay [4]: CCTE_Shafer_MEA_dev_per_burst_interspike_interval: CCTE's Neural Network Formation Assay for Burst Interspike Interval, Shafer Lab (AID 2284044).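 Further: mean spike spacing inside bursts as AUC over recordings on days 5 7 9 12; potency for a decrease of within-burst interspike interval below DMSO level.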 The procedure, abridged:
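Developmental network-formation MEA in primary rat cortical cultures with exposure spanning days 0–12. Within-burst ISI is averaged per well and integrated across recording days by area under the curve, with DMSO as negative control baseline.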

Assay [5] is described as follows: CCTE_Shafer_MEA_dev_burst_duration_mean: CCTE's Neural Network Formation Assay for Mean Burst Duration, Shafer Lab (AID 2284045).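 Further: curve fitted for loss meaning shorter burst duration than DMSO.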 The procedure, abridged:
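Primary rat cortical neurons on 48-well 16-electrode MEA plates, exposed from day 0 with renewal at DIV 5 and 9; spontaneous activity recorded on days 5, 7, 9, 12. Well-mean burst duration across bursting electrodes, collapsed as trapezoidal AUC; DMSO baseline.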

Assay [6] is described as follows: CCTE_Shafer_MEA_dev_interburst_interval_mean: CCTE's Neural Network Formation Assay for Mean Interburst Interval, Shafer Lab (AID 2284046).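 Further: well-mean interburst interval of bursting electrodes as AUC over four recording days; curve fitted for decrease in interburst interval relative to DMSO.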 The procedure, abridged:
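Developing rat cortical networks on 48-well MEAs receive compound from the day of plating. Burst intervals from each active electrode are averaged per well, and AUC over the recording days is fitted in the negative direction against DMSO.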

Assay [7] in a line: CCTE_Shafer_MEA_dev_inter_network_spike_interval_mean: CCTE's Neural Network Formation Assay for Mean Inter-network Spike Interval, Shafer Lab (AID 2284047). The procedure, abridged:
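Rat cortical cultures, 1.5 x 10^5 cells/well on 48-well MEA plates; continuous exposure days 0–12, medium and compound refreshed DIV 5, 9. Mean time between consecutive network-spike peaks; AUC across DIV 5/7/9/12; DMSO baseline, negative fitting direction.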

Assay [8] is described as follows: CCTE_Shafer_MEA_dev_network_spike_number: CCTE's Neural Network Formation Assay for Number of Network Spikes, Shafer Lab (AID 2284048).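 Further: fit as a loss of signal meaning fewer network spikes than DMSO.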 The procedure, abridged: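 Primary rat cortical neurons on PEI/laminin 48-well MEA plates, dosed from plating day 0 for 12 days, renewed at DIV 5 and 9. Network spike counts recorded DIV 5, 7, 9, 12, collapsed as trapezoidal AUC; DMSO baseline.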

Assay [9] in a line: CCTE_Shafer_MEA_dev_network_spike_peak: CCTE's Neural Network Formation Assay for Mean Number of Electrodes in Network Spike, Shafer Lab (AID 2284049).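 Further: fitted for loss of signal meaning fewer electrodes in network spikes than DMSO.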 The procedure, abridged: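 Network-spike peak electrode count from recordings on days 5, 7, 9 and 12 was combined as trapezoidal area under the curve. Rat cortical cultures were treated continuously from plating, with compound renewed at each feed (DIV 5, 9); fits versus DMSO.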

Outcome and AC50 data for 16 compounds are collected here from PubChem BioAssay (EPA / NIEHS).

Results filed as inconclusive are left out. Active and inactive are the calls of the source. How the source made its calls, unless noted: active means hit-call score of the fitted dose curve at least 0.9, where 1 is the maximum; inactive means score below 0.9.

Chain of Estrogen receptor (Homo sapiens) (P03372 whole entry, looked up): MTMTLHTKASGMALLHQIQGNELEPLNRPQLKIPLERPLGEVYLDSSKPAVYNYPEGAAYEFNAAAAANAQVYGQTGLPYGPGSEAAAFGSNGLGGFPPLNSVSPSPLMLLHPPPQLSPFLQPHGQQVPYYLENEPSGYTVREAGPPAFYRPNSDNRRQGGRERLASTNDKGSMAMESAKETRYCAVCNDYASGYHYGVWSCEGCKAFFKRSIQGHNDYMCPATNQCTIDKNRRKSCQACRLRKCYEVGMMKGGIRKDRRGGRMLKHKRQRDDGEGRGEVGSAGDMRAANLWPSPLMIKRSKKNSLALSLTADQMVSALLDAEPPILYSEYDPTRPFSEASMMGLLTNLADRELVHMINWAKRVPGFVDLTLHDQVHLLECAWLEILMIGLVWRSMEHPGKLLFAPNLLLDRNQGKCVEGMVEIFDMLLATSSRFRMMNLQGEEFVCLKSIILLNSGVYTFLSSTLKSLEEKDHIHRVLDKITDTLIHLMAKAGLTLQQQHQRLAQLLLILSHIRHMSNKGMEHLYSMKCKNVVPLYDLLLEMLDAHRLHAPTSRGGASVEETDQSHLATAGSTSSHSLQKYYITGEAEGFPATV

For `CC(C)OC(=O)C(C)(C)Oc1ccc(C(=O)c2ccc(Cl)cc2)cc1`, in assay [1], the outcome was inactive.

Regarding `CC(=O)O[C@]1(C(C)=O)CC[C@H]2[C@@H]3C=C(Cl)C4=CC(=O)[C@@H]5C[C@@H]5[C@]4(C)[C@H]3CC[C@@]21C`, the compound was called inactive in the assay on DIO2 (gene 1734).

With `COC(=O)CCC(=O)OC`, the result in assay [1] was inactive.

As for `CCCCCCC(CCCCCCCCCCC(=O)OCC(COC(C)=O)OC(C)=O)OC(C)=O` (centres undefined), in assay [1], the result was inactive.

In the case of `NC1CCCCC1`, the outcome in assay [1] was inactive.

As to `CN(C)CCCN1c2ccccc2Sc2ccc(Cl)cc21`, the concentration at half-maximal activity (AC50) in assay [2] is 5.08 µM (active); in assay [3], 4.33 µM (active); in assay [4] it was 8.95 µM (active); in [5], 4.79 µM (active); in assay [6], 7.95 µM (active); in assay [8], 8.7 µM (active). Besides, the AC50 in [9] was 5.16 µM (active). For the same compound, in [7], the call was inactive.

On to `CCCCCCCCCCCCCCOS(=O)(=O)O`, for which the half-maximal activity concentration (AC50) in the assay on DIO2 (gene 1734) was 36.9 µM (active).

Consider `CN(C)CCCN(C)CCCN(C)C`, for which the result in assay [1] was inactive.

Take `CC1(C)C(=O)NC(=O)N1CO`: the outcome in assay [1] was inactive.

Regarding `O=Cc1ccccc1C=O`, the concentration at half-maximal activity (AC50) with DIO2 (gene 1734) was 46.6 µM (active).

On to `Cc1ccc(C(C)(C)C)c(O)c1`, for which, in assay [1], the result was inactive.

In the case of `c1ccc2occc2c1`, the outcome in assay [1] was inactive.

For `COC(=O)[C@H]1[C@H]2C[C@@H]3c4[nH]c5cc(OC)ccc5c4CCN3C[C@H]2C[C@@H](OC(=O)c2cc(OC)c(OC)c(OC)c2)[C@@H]1OC`, the AC50 in [2] is 5.23 µM (active); in [3] it was 3.34 µM (active); in assay [4] it was 3.76 µM (active); in [5] it was 2.43 µM (active); in [6], 3.27 µM (active); in assay [9] it was 5.07 µM (active). For the same compound, the compound was called inactive in assay [7].

For `O=[Si]=O`, the result in [1] was inactive.

Consider `CCCCCCC(C=O)=Cc1ccccc1`, for which the AC50 with DIO2 (gene 1734) was 15.2 µM (active).

Regarding `CC(C)c1cccc(C(C)C)c1`, the outcome in [1] was inactive.
